# From PubChem BioAssay
# IL1B secr inh – inhibitors of inflammasome signaling (IL-1 beta secretion); THP-1 LPS/ATP IL-1B secretion, AlphaLISA, 16 h; active compounds read low; activity change, % at 57.5 µM; 360,000 tested, 4.7% active; AID 743279; in the data active means activity change below about -50%; inconclusive means mostly about -30% to -49%
#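 THP-1 cells pretreated 1 hr with compounds (up to 57.5 uM final), then stimulated with LPS (250 ng/mL final) plus ATP (1.25 mM final); secreted IL-1B measured by AlphaLISA after 16 hr, decreased signal indicating inhibition.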
# Giardia kill – kills Giardia lamblia | Giardia lamblia trophozoite viability | activity change, % at 7.66 µM, hits read low | 340,000 tested, 0.15% active | AID 540267; in the data active means activity change below about -80%; inconclusive means between about -30% and that limit;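 further: parasites exposed to compound for two days anaerobically before the ATP read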
#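 Anaerobic 48 hrs incubation at 37 deg C of 100 trophozoites/well with test compounds; ATPLite 1-Step luminescence, 15-30 min RT, reports cellular ATP as viability.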
# ELG1 DNA repair – blocks ELG1-dependent DNA repair in HEK293T cells | HEK293T ELG1-luciferase reporter, luminescence, 16 h; DNA damage induced by 5-fluorouridine | Potency, µM (top dose mostly 46.1 µM), without a hit: at the top dose activity change, negative = inhibition, most hits filed as inhibitors | 330,000 tested, 2.3% active; further: potency means the concentration at half of the fitted maximal effect; nearly all actives have a fitted effect of over 55% in size
#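 In this reporter screen, reduction of luminescence relative to DMSO vehicle indicated activity. Compounds and 5-fluorouridine were added together to 2,000 cells per well, incubated for 16 hr at 37 °C, then developed with ONE-Glo.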
# TDP1 cell CPT – growth inhibition of DT40 Tdp1-/-;hTDP1 cells with camptothecin (screen for TDP1 inhibitors). 420,000 tested, 12% active. Potency, µM (top dose mostly 46.2 µM), for inactives: at the highest dose activity change, negative = growth inhibition, usual class: inhibitors. chicken DT40 Tdp1-/-;hTDP1 cells + 20 nM CPT, ATP luminescence, 48 h. AID 686979; further: potency means the concentration at half of the fitted maximal effect; nearly all actives have a fitted effect of over 55% in size
#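 Chicken DT40 Tdp1-/- cells complemented with human TDP1, 400 cells/well, exposed to compounds plus 20 nM camptothecin for at least 48 h at 37 C; viability read as ATP content by CellTiter-Glo luminescence.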
# DT40 TDP1 no CPT – qHTS for Inhibitors of human tyrosyl-DNA phosphodiesterase 1 (TDP1): qHTS in cells in absence of CPT; Potency, µM (doses to about 46.2 µM), for the others: at the top dose activity change, negative = growth inhibition, actives largely listed as inhibitors; DT40 Tdp1-/- hTDP1 cells, no CPT, ATP luminescence, 48 h; 420,000 tested, 15% active; AID 686978, 2013; further: potency means the concentration at half of the fitted maximal effect; nearly all actives have a fitted effect of over 55% in size
#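 A cellular qHTS used chicken DT40 cells lacking endogenous Tdp1 but carrying stably transfected human TDP1. Compounds were applied without camptothecin, and cell growth kinetics were judged by ATP-dependent luminescence after ≥48 hr.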
# TDP1 block – inhibitors of human tyrosyl-DNA phosphodiesterase TDP1. recombinant TDP1, AlphaScreen DNA substrate cleavage. Potency, µM (highest dose often 130 µM), without a hit: top-dose activity change, negative = inhibition, most hits filed as inhibitors. AID 485290. 350,000 tested, 0.28% active; further: potency means the concentration at half of the fitted maximal effect; nearly all actives have a fitted effect of over 40% in size
# Target sequence (Q9NUW8 whole entry, looked up): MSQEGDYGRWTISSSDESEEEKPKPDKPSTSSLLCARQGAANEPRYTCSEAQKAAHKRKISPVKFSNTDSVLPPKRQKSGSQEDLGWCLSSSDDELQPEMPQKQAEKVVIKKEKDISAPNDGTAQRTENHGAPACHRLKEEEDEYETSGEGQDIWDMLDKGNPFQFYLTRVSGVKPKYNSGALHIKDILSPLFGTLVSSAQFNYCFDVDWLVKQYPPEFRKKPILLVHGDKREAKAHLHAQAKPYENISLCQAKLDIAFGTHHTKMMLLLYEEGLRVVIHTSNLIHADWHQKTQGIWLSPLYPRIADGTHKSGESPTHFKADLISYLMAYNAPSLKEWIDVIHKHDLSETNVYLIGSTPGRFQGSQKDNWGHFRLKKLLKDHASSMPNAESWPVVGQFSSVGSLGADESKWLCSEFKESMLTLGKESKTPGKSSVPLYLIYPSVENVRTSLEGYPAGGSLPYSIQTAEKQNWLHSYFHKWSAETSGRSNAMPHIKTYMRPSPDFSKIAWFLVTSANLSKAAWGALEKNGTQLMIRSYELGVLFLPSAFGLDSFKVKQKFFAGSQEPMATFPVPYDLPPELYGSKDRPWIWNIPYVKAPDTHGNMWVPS
#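 E. coli-derived human Tdp1, 1 nM final. Cpd preinc 15 min RT; substrate 15 nM final, 5 min RT; AS bead mix 10 ug/ml final, 10 min RT. Signal loss = tyrosine-FITC cleavage. No-enzyme wells = max signal.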
# Starred values were filed as active, the others as inactive; ? = inconclusive; . = no result shown; [ ] = another dose, or the depositor's remark. A selection: hits, their analogues and other compounds. The true share with any hit is near 19%. Unless noted, the call rests on the fitted dose curve; in most records, active means well fitted curve in the direction sought with a large enough effect; inconclusive means small, poorly fitted or top-dose-only effect, or another doubt; inactive means no such curve, though single readings can be large; an effect the other way counts as inactive or inconclusive. On the % scale 0 is the no-effect control and ±100 the full control effect.
SMILES,IL1B secr inh,Giardia kill,ELG1 DNA repair,TDP1 cell CPT,DT40 TDP1 no CPT,TDP1 block
CCOC(=O)Cc1csc(NC(=O)/C=C/c2ccc(OC)cc2)n1,-5,-19,?,10µM*,21µM*,3%
COC(=O)c1ccccc1NC(=O)C1CCCN(S(=O)(=O)c2ccc(F)cc2)C1 (stereo unspecified),-1,-17,?,15µM*,10µM*,6%
COc1ccccc1CN1CCC(CNS(=O)(=O)c2cc(-c3cc(C)no3)ccc2C)CC1,?,0,-5%,?,?,3%
CCCC[C@@H]1CNCCN1CC1(c2ccccc2)CC1,?,-13,11%,12µM*,12µM*,2%
CCOc1ccc(CN(C)C(=O)c2ccc(S(=O)(=O)N(C)c3ccccc3OC)cc2)cc1,-24,9,?,?,10µM*,2%
CCn1c(C)[n+](Cc2ccccc2)c2ccc(Cl)cc21,22,7,15µM*,10µM*,12µM*,1%
C#CCN1c2ccccc2Sc2cccnc21,2,-18,-3%,10%,-14%,.
O=C(N/N=C\c1c(O)ccc2ccccc12)c1ccc(Cn2cccn2)o1,74,-6,?,5.8µM*,5.8µM*,6%
Cc1cc(-c2nnc3sc(-c4ccc(Cl)cc4Cl)nn23)n[nH]1,?,-3,15%,?,?,2%
O=C(NNC(=O)c1ccccn1)c1ccc(OC(F)F)cc1,51,-2,-13%,5.8µM*,4.6µM*,-1%
Cc1nonc1OCC(C)(COc1nonc1C)NC(=O)c1ccccc1,6,-18,2%,-29%,-5%,4%[56.1 µM]
C=CCn1cnnc1SCC(=O)Nc1cccnc1Cl,.,.,18%,.,.,3%
CCCCNC(=S)NNC(=O)c1c(Cl)c(C)nn1C,8,1,-5%,23µM*,16µM*,5%
CCOc1ccc(CCNC(=O)c2ccc3c(c2)nc2n3CCOC2)cc1OCC,.,.,.,?,?,3%
O=C(NNC(=O)c1ccco1)c1ccco1,-9,.,.,4%,-8%,.
COc1ccc(C2c3[nH]c4ccccc4c3CCN2C(=O)CCC2CCCC2)cc1 (stereo unspecified),.,.,.,21µM*,?,5%
Cc1ccc2nc(-c3ccc(C)o3)c(Nc3ccccc3)n2c1,.,4,.,3.5µM*,4.5µM*,4%
CCN(CC)S(=O)(=O)c1ccc2c(c1)N(CC(=O)Nc1ccc(F)cc1)C(=O)CO2,.,.,.,-28%,?,3%
CC(C)Cc1ccc(S(=O)(=O)N2CCN(Cc3noc(CCC(=O)N4CCCCC4)n3)CC2)cc1,.,.,.,?,21µM*,3%
CC(=O)N1c2ccc(S(=O)(=O)N3CCC(C(=O)Nc4cccc(Cl)c4)CC3)cc2CC1C (stereo unspecified),15,6,?,2.1µM*,2.1µM*,0%
CC(C)C1C(=O)N(Cc2cn(CCC3OCCO3)nn2)CCS(=O)(=O)N1Cc1ccc(-c2cccc(N(C)C)c2)cc1 (stereo unspecified),-4,.,.,-20%,?,.
Cc1cc(-c2cn3ccccc3n2)c(C)n1-c1ccccc1,-11,?,?,?,16µM*,10%
N=C1C(c2nc3ccccc3s2)=C(O)CN1C1CCCCC1,-20,-14,?,7%,-14%,-7%
COc1ccc(NC(=O)CN(C)C(=O)c2cc(-c3ccccc3)nc3ccccc23)cc1,?,-13,?,?,15µM*,.
COC(=O)c1ccc(N2CCc3ccccc32)c([N+](=O)[O-])c1,0,-18,3%,?,-10%,.
SMILES,IL1B secr inh,Giardia kill,ELG1 DNA repair,TDP1 cell CPT,DT40 TDP1 no CPT,TDP1 block
O=C(NCCS(=O)(=O)N1CCN(c2ccccc2F)CC1)c1cccs1,-4,13,-14%,-16%,1%,.
CCOC(=O)N1CCN(C(=O)c2ccccc2NC(C)=O)CC1,10,-11,?,20%,13%,3%
COc1cc(C)c(NC(=O)C2CCN(S(=O)(=O)c3cccs3)CC2)cc1OC,0,-2,0%,1%,7%,0%
Cn1c2c(c3ccccc31)CCN(CCCCN1CCN(c3ccccc3)CC1)C2=O,-62*,-2,.,?,?,.
O=C(NCCc1ccccc1)C1CCN(Cc2cc3ccccc3n2Cc2cccc(Cl)c2)CC1,.,.,.,?,21µM*,4%
Cc1ccccc1-c1nc(CNC(=O)Nc2ccccc2)c(C)o1,.,.,.,-21%,-6%,9%
CCOC(=O)[C@]12CCCC=C1N(Cc1ccc(Cl)cc1Cl)C(=O)[C@H](CC(=O)NCC13CC4CC(CC(C4)C1)C3)C2,-6,.,.,?,18µM*,.
COCCNC(=O)Cn1c(=O)n(Cc2ccco2)c(=O)c2ccccc21,-6,-10,9%,6%,2%,0%
COC(=O)c1c(-c2ccc(OC)cc2)sc2ccccc12,.,.,?,.,.,20µM*
CCOC(=O)C1CCN(S(=O)(=O)c2ccc(NC(=O)OC)cc2)CC1,13,13,-22%,-7%,-11%,7%
Cc1ccc(NS(=O)(=O)c2ccc3c(c2)c(=O)n(C)c(=O)n3C)cc1F,?,11,?,15µM*,16µM*,8%
O=C(CNc1cccc2ccccc12)c1ccc([N+](=O)[O-])cc1,-5,9,?,15µM*,13µM*,-3%
Cn1c(=O)c2ccccc2n2c(=S)[nH]nc12,27,-5,-2%,-4%,-14%,5%
CCOC(=O)/C=c1\s/c(=C\c2ccc3c(c2)OCCO3)c(=O)n1CC(=O)NCC1CCCO1 (stereo unspecified),2,-1,-8%,-25%,-15%,10%
CN(C)c1ccc(C(C(=O)NCC2CCCO2)N(C(=O)c2snc(C(N)=O)c2N)c2ccc3c(c2)OCO3)cc1 (stereo unspecified),-66*,2,21µM*,0%,?,11%
Cc1cc(C)n(-c2cc(N3CCN(S(=O)(=O)c4ccc5ccccc5c4)CC3)ccc2[N+](=O)[O-])n1,-10,-15,12%,?,9.2µM*,4%
CCNc1nc(-c2cc(C)n(Cc3ccco3)c2C)cs1,-1,30,-3%,?,?,5%
CCOC(=O)c1c(-c2ccc(C)cc2)csc1NC(=O)CCSc1nnc2ccccn12,22,3,?,23µM*,23µM*,-3%
